Data taken from PubChem BioAssay AID1159580 (chemical genetic matrix, 2015).
About 2,000 (36%) of roughly 5,500 compounds were called active. Inconclusive results (about 18%) are left out. No stated cut-off is given here; in the data, active means normalized growth mostly below about 0.91 (no sharp cut-off); inconclusive means no clear call, values can overlap the other calls; inactive means mostly above about 0.92. The list shows a part of the results.

Test: chemical genetic growth profiling, strain panel (AID 1159580);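 further: tested at 20 µM; growth read once vehicle control cultures reached saturation at 30 °C; 1 = growth at the plate median or of vehicle wells; lower values mean less growth of the strain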
Details: growth OD

Measured: normalized growth

CCC(C)C(OC(C)=O)C(=O)OC1C(O)C2C3(C)C=CC(=O)C(C)(C)C3CC(OC(=O)C(O)C(C)C)C2(C)C23OC2CC(c2ccoc2)C13C (stereo unspecified)
inactive: S. cerevisiae deletion strains, locus YAL013W, strain DEP1, active compounds read low 1.01 | S. cerevisiae deletion strains, locus YBR021W, strain FUR4, active compounds read low 0.996 | S. cerevisiae deletion strains, locus YBR229C, strain ROT2, active compounds read low 0.989 | S. cerevisiae deletion strains, locus YCL029C, strain bik1, active compounds read low 0.978 | S. cerevisiae deletion strains, locus YDL035C, strain GPR1, active compounds read low 0.976 | S. cerevisiae deletion strains, locus YDL074C, strain BRE1, active compounds read low 1.02 | S. cerevisiae deletion strains, locus YDL101C, strain DUN1, active compounds read low 1 | S. cerevisiae deletion strains, locus YDL134C, strain PPH21, active compounds read low 1 | S. cerevisiae deletion strains, locus YDL185W, strain tfp1, active compounds read low 0.988 | S. cerevisiae deletion strains, locus YDL192W, strain arf1, active compounds read low 0.989 | S. cerevisiae deletion strains, locus YDR101C, strain arx1, active compounds read low 0.991 | S. cerevisiae deletion strains, locus YDR150W, strain NUM1, active compounds read low 1.01 | S. cerevisiae deletion strains, locus YDR162C, strain NBP2, active compounds read low 1.02 | S. cerevisiae deletion strains, locus YDR318W, strain mcm21, active compounds read low 0.966 | S. cerevisiae deletion strains, locus YDR388W, active compounds read low 0.988 | S. cerevisiae deletion strains, locus YDR502C, strain sam2, active compounds read low 1.02 | S. cerevisiae deletion strains, locus YEL061C, strain CIN8, active compounds read low 1 | S. cerevisiae deletion strains, locus YER110C, active compounds read low 0.992 | S. cerevisiae deletion strains, locus YER155C, strain BEM2, active compounds read low 1 | S. cerevisiae deletion strains, locus YER167W, strain BCK2, active compounds read low 0.982 | S. cerevisiae deletion strains, locus YGL078C, strain dbp3, active compounds read low 1 | S. cerevisiae deletion strains, locus YGL086W, strain mad1, active compounds read low 0.978 | S. cerevisiae deletion strains, locus YGL248W, strain PDE1, active compounds read low 0.999 | S. cerevisiae deletion strains, locus YGR078C, strain PAC10, active compounds read low 1.04 | S. cerevisiae deletion strains, locus YGR135W, strain pre9, active compounds read low 1.02 | S. cerevisiae deletion strains, locus YGR229C, strain SMI1, active compounds read low 1.02 | S. cerevisiae deletion strains, locus YGR252W, strain gcn5, active compounds read low 0.946 | S. cerevisiae deletion strains, locus YHR030C, strain SLT2, active compounds read low 0.994 | S. cerevisiae deletion strains, locus YHR079C, strain IRE1 (second series), active compounds read low 1 | S. cerevisiae deletion strains, locus YHR094C, strain hxt1, active compounds read low 0.988 | S. cerevisiae deletion strains, locus YHR129C, strain ARP1, active compounds read low 1 | S. cerevisiae deletion strains, locus YHR200W, strain rpn10, active compounds read low 0.987 | S. cerevisiae deletion strains, locus YIL066C, strain RNR3, active compounds read low 0.994 | S. cerevisiae deletion strains, locus YIL073C, strain SPO22, active compounds read low 0.902 | S. cerevisiae deletion strains, locus YIL125W, strain kgd1, active compounds read low 0.986 | S. cerevisiae deletion strains, locus YIR030C, strain dcg1, active compounds read low 0.988 | S. cerevisiae deletion strains, locus YJL095W, strain BCK1, active compounds read low 1.05 | S. cerevisiae deletion strains, locus YJL134W, strain LCB3, active compounds read low 0.997 | S. cerevisiae deletion strains, locus YJL168C, strain set2, active compounds read low 0.992 | S. cerevisiae deletion strains, locus YJL187C, strain SWE1 (second series), active compounds read low 1.01 | S. cerevisiae deletion strains, locus YJR043C, strain POL32, active compounds read low 0.969 | S. cerevisiae deletion strains, locus YJR075W, strain HOC1, active compounds read low 1.01 | S. cerevisiae deletion strains, locus YKL009W, strain mrt4, active compounds read low 1.08 | S. cerevisiae deletion strains, locus YKL068W, active compounds read low 1 | S. cerevisiae deletion strains, locus YKL085W, strain MDH1 (second series), active compounds read low 1.04 | S. cerevisiae deletion strains, locus YKL085W, strain MDH1, active compounds read low 1.04 | S. cerevisiae deletion strains, locus YKL190W, strain CNB1, active compounds read low 0.998 | S. cerevisiae deletion strains, locus YKR001C, strain vps1, active compounds read low 0.991 | S. cerevisiae deletion strains, locus YLR039C, strain RIC1, active compounds read low 0.962 | S. cerevisiae deletion strains, locus YLR058C, strain SHM2, active compounds read low 0.995 | S. cerevisiae deletion strains, locus YLR102C, strain apc9, active compounds read low 0.982 | S. cerevisiae deletion strains, locus YLR262C, strain YPT6, active compounds read low 0.973 | S. cerevisiae deletion strains, locus YLR268W, strain sec22, active compounds read low 1.02 | S. cerevisiae deletion strains, locus YLR330W, strain CHS5, active compounds read low 0.996 | S. cerevisiae deletion strains, locus YLR342W, strain FKS1 (second series), active compounds read low 0.987 | S. cerevisiae deletion strains, locus YLR371W, strain rom2, active compounds read low 0.985 | S. cerevisiae deletion strains, locus YLR418C, strain cdc73, active compounds read low 1 | S. cerevisiae deletion strains, locus YML016C, strain PPZ1, active compounds read low 1 | S. cerevisiae deletion strains, locus YML032C, strain rad52, active compounds read low 0.97 | S. cerevisiae deletion strains, locus YML124C, strain tub3, active compounds read low 0.993 | S. cerevisiae deletion strains, locus YMR078C, strain ctf18, active compounds read low 0.977 | S. cerevisiae deletion strains, locus YMR223W, strain ubp8, active compounds read low 0.983 | S. cerevisiae deletion strains, locus YMR263W, strain SAP30, active compounds read low 1.04 | S. cerevisiae deletion strains, locus YMR307W, strain GAS1, active compounds read low 0.912 | S. cerevisiae deletion strains, locus YNL067W, strain RPL9B, active compounds read low 1.03 | S. cerevisiae deletion strains, locus YNL128W, strain TEP1, active compounds read low 1.01 | S. cerevisiae deletion strains, locus YNL153C, strain GIM3, active compounds read low 1.05 | S. cerevisiae deletion strains, locus YNL233W, strain BNI4, active compounds read low 1.03 | S. cerevisiae deletion strains, locus YNL250W, strain rad50, active compounds read low 0.992 | S. cerevisiae deletion strains, locus YNL271C, strain bni1, active compounds read low 0.993 | S. cerevisiae deletion strains, locus YNL298W, strain CLA4, active compounds read low 0.99 | S. cerevisiae deletion strains, locus YNL307C, strain MCK1, active compounds read low 0.979 | S. cerevisiae deletion strains, locus YNL322C, strain KRE1, active compounds read low 0.999 | S. cerevisiae deletion strains, locus YNR052C, strain pop2, active compounds read low 0.988 | S. cerevisiae deletion strains, locus YOL006C, strain TOP1, active compounds read low 0.949 | S. cerevisiae deletion strains, locus YOL012C, strain htz1 2.38 | S. cerevisiae deletion strains, locus YOL147C, strain pex11, active compounds read low 0.999 | S. cerevisiae deletion strains, locus YOR061W, strain CKA2, active compounds read low 1 | S. cerevisiae deletion strains, locus YOR069W, strain VPS5, active compounds read low 0.978 | S. cerevisiae deletion strains, locus YOR136W, strain idh2, active compounds read low 0.979 | S. cerevisiae deletion strains, locus YOR144C, strain elg1, active compounds read low 1 | S. cerevisiae deletion strains, locus YOR184W, strain ser1, active compounds read low 0.946 | S. cerevisiae deletion strains, locus YOR316C, strain cot1, active compounds read low 0.996 | S. cerevisiae deletion strains, locus YPL055C, strain LGE1, active compounds read low 1.05 | S. cerevisiae deletion strains, locus YPL241C, strain CIN2, active compounds read low 1 | S. cerevisiae deletion strains, locus YPR119W, strain clb2, active compounds read low 0.993 | S. cerevisiae deletion strains, locus YPR141C, strain kar3, active compounds read low 0.99 | S. cerevisiae deletion strains, locus YPR163C, strain tif3, active compounds read low 0.986 | S. cerevisiae deletion strains, locus YPR167C, strain met16, active compounds read low 0.99 | S. cerevisiae deletion strains, strain wtn01, active compounds read low 1 | S. cerevisiae strains, strain wild type, active compounds read low 0.985
